Drawing on PubChem BioAssay (NCI), this text covers growth inhibition for 20 compounds.

Compounds without any hit were thinned out: in the full panel of roughly 79,000, 15% have a hit. A number with no mark means an inactive call. Activity calls are given as the source filed them. Rule as the data show it: active = growth inhibition above about 70%; inactive = the rest.

Test [1] in a line: NCI Yeast Anticancer Drug Screen. Data for the rad50 strain (AID 155).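 Also: 0% = growth of vehicle-only cultures of the same strain.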 The note with it: S. cerevisiae rad50 strain growth inhibition; at 50.0 µM; active compounds read high. The essentials: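 DNA repair mutant yeast, compound exposure, growth read-out; inhibition is taken relative to vehicle.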
Test [2] is described as follows: NCI Yeast Anticancer Drug Screen. Data for the mec2-1 strain (AID 157). The settings on record: S. cerevisiae mec2-1 strain, at 50.0 µM, active compounds read high. A digest of the protocol:
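Test agents were screened against the mec2-1 yeast strain, with defined DNA repair or cell cycle alteration. Growth was scored as inhibition against vehicle-only controls.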

Test [3] is described as follows: NCI Yeast Anticancer Drug Screen. Data for the sgs1 mgt1 strain (AID 161).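 Also: 0% = growth of cultures given vehicle only.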 The settings on record: S. cerevisiae sgs1 mgt1 strain, at 50.0 µM, active compounds read high. A digest of the protocol:
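Genetically altered yeast, compound exposure, growth inhibition relative to vehicle.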

Test [4] can be described thus: NCI Yeast Anticancer Drug Screen. Data for the cln2 rad14 strain (AID 165).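 Also: 0% = growth equal to vehicle treated cultures.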 The settings on record: S. cerevisiae cln2 rad14 strain, at 50.0 µM, active compounds read high. The essentials: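 Growth of compound-exposed yeast (cln2 rad14 genotype) measured and expressed as inhibition relative to vehicle.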
Test [5] is described as follows: NCI Yeast Anticancer Drug Screen. Data for the bub3 strain (AID 167). The note with it: S. cerevisiae bub3 mutant strain, at 50.0 µM, active compounds read high. The essentials:
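In this screen, a yeast mutant lacking normal mitotic checkpoint function is challenged with compound. Relative growth versus vehicle gives the inhibition value.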

A short description of test [6]: NCI Yeast Anticancer Drug Screen. Data for the mlh1 rad18 strain (AID 175). The settings on record: S. cerevisiae mlh1 rad18 strain growth inhibition; at 50.0 µM; active compounds read high. A digest of the protocol: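 In this whole-cell yeast screen, a strain with altered DNA damage repair is challenged with compound, and its growth is measured against matched vehicle-treated controls.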

`CCCCCCCc1c(C)c2ccc(OC)cc2[nH]c1=O`: the growth inhibition in test [1] was -9.8%; in test [2], -29.1%; in test [3], -5.8%; in test [4], -5%; in test [5], -6.85%; in test [6], -5.15%.

Regarding `CC1(C)C2CCC1(CC(=O)O)C(O)C2=O` (stereo not given), the growth inhibition in test [1] was -13.3%; in test [2], -23.2%; in test [3], -14.6%; in test [4] it was -12.6%; in test [5], -4.6%; in test [6], -5.45%.

Take `CCOCCOC(=O)C(C)OC(=O)/C(=C/C(=O)O)CCOCC` (stereo not given): the growth inhibition in test [1] is -1%; in test [2], -18.4%; in test [3] it was -9.75%; in test [4] it was -0.2%; in test [5], -1.6%; in test [6] it was 8.85%.

Take `NC1=C(O)C(=O)C(c2ccc(C3OC(N)=C(O)C3=O)cc2)O1` (stereo not given): the growth inhibition is -8.15% in test [1]; -17.6% in test [2]; -18.6% in test [3]; -0.3% in test [4]; -27.6% in test [5]; -3.5% in test [6].

Take `Cc1ccc(Cl)cc1NC(=O)Oc1cc(C)c(Cl)c(C)c1`: the growth inhibition in test [1] is 1%; in test [2], 8.2%; in test [3], -4.1%; in test [4] it was 6.85%; in test [5], 25.7%; in test [6], 4.35%.

Turning to `CCOC(=O)c1ccc(NC(=S)NC(=O)c2cccc([N+](=O)[O-])c2)cc1`, the growth inhibition in test [1] is -3.15%; in test [2], 6.55%; in test [3] it was 16.1%; in test [4], -12.8%; in test [5], 15.1%; in test [6] it was 15.2%.

In the case of `c1ccc(CC2NCCc3c2[nH]c2ccccc32)cc1` (stereo not given), the growth inhibition in test [1] was -14.2%; in test [2], 2.9%; in test [3] it was -5.05%; in test [4], -6.2%; in test [5], -11.9%; in test [6] it was 1.5%.

For `O=C1c2cccnc2-c2nccc3c2c1nc1ccccc13`, the growth inhibition is 90.3% (active) in test [1]; 92.8% (active) in test [2]; 91% (active) in test [3]; 91.4% (active) in test [4]; 91.5% (active) in test [5]; 90.7% (active) in test [6].

Turning to `NC(CC(=O)O)c1ccc(Cl)cc1` (stereo not given), the growth inhibition in test [1] is -22.5%; in test [2], -23.3%; in test [3], -14.4%; in test [4], -8.3%; in test [5], 0.3%; in test [6], 7%.

Turning to `CCOC(=O)c1ccc(NC(=O)c2cnccn2)cc1`, the growth inhibition is -6.5% in test [1]; 0.3% in test [2]; -17.7% in test [3]; -15.4% in test [4]; -20.4% in test [5]; -2% in test [6].

As to `CC(C)C(=O)CC(c1ccc(Cl)cc1)N1N=C(C(C)C)CC1c1ccc(Cl)cc1` (stereo not given), the growth inhibition is 8.05% in test [1]; 15.2% in test [2]; 6.95% in test [3]; -27.4% in test [4]; 40% in test [5]; 14.4% in test [6].

Regarding `Sc1ccccc1N=Cc1ccc(C=Nc2ccccc2S)cc1`, the growth inhibition was -15.8% in test [1]; -8.05% in test [2]; 7.1% in test [3]; 18.8% in test [4]; 4.45% in test [5]; -3.75% in test [6].

Consider `N#CCCN(CCC#N)c1ccc(/C=C2/C=C(c3ccccc3)OC2=O)cc1`, for which the growth inhibition is 22.4% in test [1]; -0.25% in test [2]; 19.1% in test [3]; 7.75% in test [4]; -5.85% in test [5]; 11.3% in test [6].

`O=C(O)c1cc(O)[nH]c(=O)c1`: the growth inhibition in test [1] was -12%; in test [2] it was -105%; in test [3], -22.6%; in test [4], -48.5%; in test [5] it was -26%; in test [6], -16.2%.

On to `O=C(N/N=C/c1ccccc1)c1c(-c2cccnc2)cnc2ccccc12`, for which the growth inhibition in test [1] was -12.8%; in test [2] it was -9.3%; in test [3], -10.6%; in test [4] it was 10.9%; in test [5] it was 12.3%; in test [6], 14.3%.

Consider `O=C(CCCC(=O)N/N=C/c1ccc(Cl)cc1)N/N=C\c1ccc(Cl)cc1`, for which the growth inhibition was -27.4% in test [1]; -9.9% in test [2]; -9.9% in test [3]; -11.6% in test [4]; -1.65% in test [5]; -16.9% in test [6].

`CC(=O)OCC(=O)C1(O)CCC2C3CCC4=CC(=O)CCC4(C)C3(SC#N)CC(=O)C21C` (stereo not given): the growth inhibition in test [1] was -8%; in test [2], 19.9%; in test [3] it was 27.2%; in test [4], 13.2%; in test [5], 11.8%; in test [6], 2.45%.

`Cc1cn(C)c2c1-c1oncc1CC2`: the growth inhibition in test [1] is -4.3%; in test [2], -14.7%; in test [3], 5.4%; in test [4] it was -7%; in test [5], -35.3%; in test [6], 2.3%.

For `C/C(Cl)=N\OC(=O)Nc1ccc([N+](=O)[O-])cc1`, the growth inhibition in test [1] is 34.2%; in test [2] it was 80.2% (active); in test [3], 85.8% (active); in test [4], 66.8%; in test [5], 87.2% (active); in test [6], 43.4%.

On to `O=C(Oc1ccccc1OC(=O)c1ccc(Cl)cc1)c1ccc(Cl)cc1`, for which the growth inhibition in test [1] was 3.15%; in test [2], 6.4%; in test [3], 12.7%; in test [4], 6.7%; in test [5], -2.65%; in test [6], 8.6%.
